Most compounds without a hit are left out; they make up all but 3.2% or so of the library.
GLP-1R inv ag = acts as inverse agonist at human GLP-1 receptor | 1.6% of 410,000 active | HEK293 GLP-1R CRE-luciferase, luminescence, 24 h; GLP-1R form is constitutively active | AID 624417 | Potency, µM (highest dose often 38.3 µM), hits mostly inhibitors | P43220; further: nearly all actives have a fitted effect of over 55% in size
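Inverse agonism was detected as reduced cAMP-driven luciferase luminescence after 24 h compound treatment. The cells were HEK293 clones expressing constitutively active human GLP-1R with the reporter. Reporter-only and GPR119 cell lines served as counterscreen controls.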
HEK293 tox = cytotoxic in the GLP-1 receptor inverse agonist counter-screen; 0.13% of 410,000 active; AID 624418; HEK293 cAMP-luciferase reporter cells, luminescence, 24 h; Potency, µM (titrated, usually from 38.3 µM), most hits filed as inhibitors;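 further: loss of luciferase light is scored as toxicity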
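Here, cytotoxicity is scored as loss of luminescence. The MLSMR collection was tested on cells seeded in medium containing 10% Nu serum, with a 24 hr compound exposure preceded by 12 hours of culture.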
ClpP mod = qHTS Assay for Activators of ClpP; ATP-dependent Clp protease proteolytic subunit (Bacillus subtilis (strain 168)), P80244; purified B. subtilis ClpP, FRET peptide cleavage, 20 min; Potency, µM (doses to about 57.5 µM); 1.9% of 340,000 active; active means well fitted falling curve with a large enough effect; inconclusive means small, poorly fitted or top-dose-only effect; inactive means no such curve, though single readings can be large or run the other way; further: the source files actives as falling curves though it sought activators and does not explain the sign; nearly all actives have a fitted effect of over 65% in size
Target sequence (P80244 whole entry, looked up): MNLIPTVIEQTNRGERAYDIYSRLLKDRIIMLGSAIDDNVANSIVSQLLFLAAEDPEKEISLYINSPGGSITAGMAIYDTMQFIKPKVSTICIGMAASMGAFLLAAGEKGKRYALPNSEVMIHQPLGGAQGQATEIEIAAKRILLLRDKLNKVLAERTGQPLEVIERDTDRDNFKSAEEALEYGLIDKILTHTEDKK
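FRET quenching reversal measured ClpP activation: 10 microg/mL B. subtilis ClpP at pH 8 with the FRET-FV decapeptide, read at 430 nm after 320 nm excitation. The 20-min minus 0-min signal was scaled between DMSO/no-enzyme wells and ADEP (5.8 microM final).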
GLP1R ag = agonists of human GLP-1 receptor. Potency, µM (highest dose often 45.6 µM), usual class: activators. HEK293 GLP-1R CRE-luciferase, luminescence, 4-6 h; cells express a hypersensitive GLP-1R form. 0.007% of 380,000 active
A number is an active result; - = inactive; ? = inconclusive; . = not tested or not shown. Unless noted, the call rests on the fitted dose curve; in most records, active means well fitted curve in the direction sought with a large enough effect; inconclusive means small, poorly fitted or top-dose-only effect, or another doubt; inactive means no such curve, though single readings can be large; an effect the other way counts as inactive or inconclusive.

SMILES	GLP-1R inv ag	HEK293 tox	ClpP mod	GLP1R ag
CCCn1c(CCC(=O)O)ccc1-c1ccc(OC)cc1	-	-	28µM	-
CCC(CC)C(=O)N1CCN(c2ccccc2)CC1	-	-	.	-
COc1cc(NC(=O)CSCc2cnn(-c3ccccc3)c2-n2cccc2)cc(OC)c1	3.2µM	-	-	-
CN(C)S(=O)(=O)c1ccc(C(=O)Nc2nnc(Cc3ccccc3)s2)cc1	-	-	22µM	-
CCN(CC)S(=O)(=O)c1ccc2oc(C(=O)N3CCc4ccccc4C3)c(C)c2c1	?	-	-	-
COc1ccc2c(CNCCc3cccs3)c(C(=O)O)n(Cc3ccc(F)cc3Cl)c2c1	-	-	-	.
CCc1cccc(NC(=O)c2c(C)oc3ncnc(N4CCCCC4)c23)c1	?	-	-	.
O=c1oc2ccccc2cc1-c1nc(-c2cccs2)no1	-	-	-	.
O=C(c1cnc(N2CCN(c3ncccn3)CC2)c2ccccc12)N1CCN(c2ncccn2)CC1	-	-	-	-
Cc1cccc(CSCCNC(=S)Nc2ccccc2)c1	?	?	25µM	-
Cc1cccc(Cn2c(SCc3ccc(C(=O)NCc4cccs4)cc3)nc3ccncc32)c1	?	-	?	.
COc1ccc(-c2nn3c(-c4ccccc4)nnc3s2)cc1	-	-	-	-
COc1ccc(C(c2nnnn2Cc2ccc(F)cc2)N2CCN(c3ccccc3)CC2)cc1 (centres undefined)	?	-	-	-
O=C(/C=C/Nc1ccc([N+](=O)[O-])cc1Br)c1cccc2ccccc12	-	-	25µM	-
Cc1nc2c(C(=O)NC(C)c3ccccc3)cnn2c(C)c1Cc1ccccc1 (centres undefined)	?	-	32µM	.
O=C(NC1CCN(Cc2ccccc2)CC1)c1cccc(S(=O)(=O)Nc2ccc(F)cc2)c1	7.08µM	11.2µM	-	-
Cc1cccc(NC(=O)CC2CCC2)c1	-	-	-	-
Cc1ccc(-c2nnn(CC(=O)N(Cc3ccco3)C(C(=O)NC(C)(C)C)c3ccc(C)o3)n2)o1 (centres undefined)	1.3µM	-	.	-
Cc1ccc(C(=O)CSc2nnc(CNc3ccc(C)cc3C)n2Cc2ccco2)cc1	10µM	-	-	-
O=C(NCc1cccc(Cl)c1)c1ccc(-c2ccc(F)c(F)c2)c2ccoc12	?	-	15.8µM	-
Cc1cccc(N2CCN(C(=O)c3ccc4[nH]c(C)c(C)c4c3)CC2)c1C	2.51µM	-	-	-
Cc1cc(N2CCN(c3ccc(C(F)(F)F)cc3[N+](=O)[O-])CC2)c2ccccc2n1	7.94µM	?	-	-
OC(COc1ccc(Cl)cc1)CN1C2=NCCCN2c2ccccc21 (centres undefined)	?	-	22µM	-
CC(=O)CCSc1nnc(-c2cccc(S(=O)(=O)N3CCOCC3)c2)o1	-	-	-	-
COC(=O)c1cc2c(ccn2-c2ccc(F)cc2)n1CC(C)C	-	-	28.2µM	-
SMILES	GLP-1R inv ag	HEK293 tox	ClpP mod	GLP1R ag
COC(=O)c1cc(O)cc(OC)c1Oc1cc(C)cc(O)c1C(=O)O	8.9µM	-	-	-
CCc1cccc(C)c1NC(=O)CCCn1c(C)c2cnn(-c3ccccc3)c(=O)c2c1C	?	-	-	.
CCNC(=O)c1ccc2c(c1)nc1n2CCCCC1	-	-	-	.
COc1ccc(-c2csc3ncnc(Nc4ccc(OC)cc4OC)c23)cc1	-	-	40µM	.
CCN(C(=O)Cn1c(=O)n(Cc2ccccc2)c(=O)c2c1c1cc(OC)ccc1n2C)c1ccccc1	-	-	?	-
Cc1ccccc1N=C(NOCc1ccccc1)c1nonc1N	10µM	-	-	-
Cc1c(C(=O)NCc2ccccc2Cl)sc2ncnc(N(C)C3CCCCC3)c12	-	-	?	.
Cc1ccc(OCC(=O)N(Cc2ccccc2)C(C)C)c([N+](=O)[O-])n1	-	-	3.2µM	-
Cc1ccc(Cn2c(CN3CCC(C(=O)NCC(C)c4ccccc4)CC3)cc3ccccc32)cc1 (centres undefined)	-	-	-	.
CCOc1ccc2cc(C#N)c(SCC(=O)OCc3ccccc3)nc2c1	.	.	-	.
CCOC(=O)Cc1cnc(NC(=O)Cn2nnc(-c3ccc(OCC)cc3)n2)s1	?	-	22µM	-
CCc1nc(NCc2ccccc2)c(C#N)c2c1CCCC2	-	-	-	-
CCN1CCC[C@@H]1CNC(=O)c1cc(S(=O)(=O)CC)ccc1OC	.	.	.	-
CCn1cc(C(=O)NCCCOC(C)C)c(=O)c2cc(S(=O)(=O)N(C)C3CCCCC3)ccc21	-	-	-	-
